High-throughput results from PubChem.
Rows were chosen to be rich in hits. Some 4.1% of all compounds tested hit in one or more screens of this group.
tim10-1 inh: tim10-1 yeast growth inhibition. S. cerevisiae tim10-1 ts strain growth, BacTiter-Glo, 24 h. inhibition, % at 20 µM. hit rate 2.2% among 330,000;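 active = inhibition of at least 40%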;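 also: mutant grown at 25 °C; 0% = DMSO wells with yeast and 100% = wells holding no yeast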
tim23-1 inh: growth inhibitors of tim23-1 mutant yeast; S. cerevisiae tim23-1 growth, BacTiter-Glo luminescence, 24 h; hit rate 1.3% among 330,000; inhibition, % at 20 µM;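 active = growth inhibition of the mutant yeast at or above 50%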;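 also: temperature-sensitive mutant grown at 25 °C; plate controls were DMSO-treated mutant yeast for no effect and medium wells lacking yeast for full effect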
PfHsp90 set2: inhibits growth of yeast expressing Plasmodium falciparum Hsp90. hit rate 0.32% among 310,000. AID 504621. S. cerevisiae expressing PfHsp90, BacTiter-Glo ATP, 48 h; yeast lacking PDR1 and PDR3 efflux regulators. inhibition, % at 9.4 µM;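 active = every replicate shows inhibition above about 80%, whatever the replicate mean, limit read from the data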;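 also: 0% = DMSO neutral controls and 100% = 20 µM radicicol positive controls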
NALP1 yeast inh: NALP1 inhibition. inhibition, % at 10 µM. AID 2071. hit rate 0.61% among 280,000. S. cerevisiae NALP1/ASC/caspase-1 growth, X-gal OD620, 72 h; in the data active = inhibition mostly above about 24%, no sharp cut-off; inactive = mostly below about 32%
TIM10 inh: growth inhibitors of TIM10 yeast strain; S. cerevisiae TIM10 strain growth, BacTiter-Glo luminescence, 24 h; inhibition, % at 10 µM; hit rate 1.4% among 330,000;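 active = inhibition of 40% or more at the single tested concentration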;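 also: wild-type TIM10 isogenic control strain grown at permissive 25 °C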
NLRP3 yeast inh: blocks the NALP3 inflammasome reconstituted in yeast | Yeast reconstituted NLRP3/ASC/caspase-1, beta-gal luminescence, 24 h | inhibition, % at 10 µM | hit rate 0.39% among 330,000 | AID 2825;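 active = inhibition of 50% or more; inactive = inhibition below 50%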;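 also: plate controls were induced DMSO wells for no effect and uninduced yeast grown without galactose for full effect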
tim23-1 conf: tim23-1 yeast growth inhibition, confirmed. shares compounds with tim23-1 inh. S. cerevisiae tim23-1 growth, BacTiter-Glo luminescence, 24 h. inhibition, % at 20 µM. hit rate 83% among 4,400;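 active = inhibition above about 39% in either of two replicate wells at 20 µM, limit read from the data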;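 also: temperature-sensitive tim23-1 mutant grown at 25 °C; 0% = DMSO wells with yeast and 100% = medium wells without yeast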
Starred values were filed as active, the others as inactive.

How did Clc1cccc(CSc2nnc(-c3ccccn3)n2Cc2ccco2)c1 do in these assays?
tim10-1 inh: 33; tim23-1 inh: 52*; NALP1 yeast inh: 5; TIM10 inh: 40; NLRP3 yeast inh: -54; tim23-1 conf: 57*

Results for O=C(CSc1cccc[n+]1[O-])c1cc(Cl)ccc1Cl ?
tim10-1 inh: 10; tim23-1 inh: 59*; PfHsp90 set2: -5; NALP1 yeast inh: 0; TIM10 inh: 7; NLRP3 yeast inh: 3; tim23-1 conf: 77*

Results for Oc1ccc(/C=N/Nc2cc(N3CCCC3)nc(N3CCCC3)n2)cc1 ?
tim10-1 inh: 20; tim23-1 inh: 27; PfHsp90 set2: 17; NALP1 yeast inh: -8; TIM10 inh: 22; NLRP3 yeast inh: 30

How did CCc1ccccc1OCC(=O)N1CCN(c2ncccn2)CC1 do in these assays?
tim10-1 inh: 11; tim23-1 inh: 19; PfHsp90 set2: 10; TIM10 inh: 1; NLRP3 yeast inh: 26

Results for CC1CN(C(=O)c2ccc(Cl)c(S(=O)(=O)NCc3ccco3)c2)CC(C)O1 (stereo not given) ?
tim10-1 inh: -14; tim23-1 inh: -7; TIM10 inh: 3; NLRP3 yeast inh: 5

Results for CN(c1ccc(C(=O)Nc2ccc(CC#N)cc2)cc1)S(C)(=O)=O ?
tim10-1 inh: -13; tim23-1 inh: 94*; PfHsp90 set2: -20; NALP1 yeast inh: 19; TIM10 inh: 8; NLRP3 yeast inh: 23; tim23-1 conf: 18

What do the screens show for `CC1(C)c2cc(Cl)ccc2-n2c1cc(O)c(-c1ccccc1)c2=O`?
tim10-1 inh: 23; tim23-1 inh: 62*; PfHsp90 set2: -23; TIM10 inh: 28; NLRP3 yeast inh: 14; tim23-1 conf: 58*

Results for Nc1cccc(-c2nc3ccc(C(=O)c4ccccc4)cc3[nH]2)c1 ?
tim10-1 inh: 4; tim23-1 inh: 55*; PfHsp90 set2: 3; NALP1 yeast inh: 9; TIM10 inh: 21; NLRP3 yeast inh: 8; tim23-1 conf: 56*

Results for O=C(c1ccc(F)cc1)N(C(=O)c1ccc(F)cc1)c1ncccn1 ?
tim10-1 inh: 32; tim23-1 inh: 55*; PfHsp90 set2: -34; NALP1 yeast inh: -6; TIM10 inh: 33; NLRP3 yeast inh: -7; tim23-1 conf: 47*

Results for COc1ccc(S(=O)(=O)Nc2cccc3c2O[C@H](CN(C)CC2CCCCC2)[C@@H](C)CN([C@H](C)CO)C3=O)cc1 ?
tim10-1 inh: 9; tim23-1 inh: 21; PfHsp90 set2: 9; TIM10 inh: -1; NLRP3 yeast inh: 13

What do the screens show for `O=C(C(Cc1ccccc1)n1cccc1)N1CCN(c2ccccc2)CC1` (stereo not given)?
tim10-1 inh: 17; tim23-1 inh: 55*; PfHsp90 set2: -12; NALP1 yeast inh: 54; TIM10 inh: 12; NLRP3 yeast inh: 5; tim23-1 conf: 31

How did Cc1ccc(CNC(=O)CCC2CCCN(C(=O)CCC(F)(F)F)C2)o1 (stereo not given) do in these assays?
tim10-1 inh: 12; tim23-1 inh: 13; PfHsp90 set2: -27; NALP1 yeast inh: 3; TIM10 inh: 17; NLRP3 yeast inh: 4

Results for CC(C(=O)OCC(=O)N(C)C1(C#N)CCCCC1)N1C(=O)c2ccccc2C1=O (stereo not given) ?
tim10-1 inh: -11; tim23-1 inh: 7; PfHsp90 set2: 6; TIM10 inh: -8; NLRP3 yeast inh: 6

What do the screens show for `Cc1cc(C)n(/N=C/c2ccccc2O)c(=O)c1`?
tim10-1 inh: 11; tim23-1 inh: 10; PfHsp90 set2: -3; NALP1 yeast inh: 14; TIM10 inh: -15; NLRP3 yeast inh: 9

How did Cc1ccc(OCCN2C(=O)C(=O)c3cc(C)ccc32)cc1 do in these assays?
tim10-1 inh: 17; tim23-1 inh: 57*; PfHsp90 set2: -9; NALP1 yeast inh: -3; TIM10 inh: 22; NLRP3 yeast inh: 7; tim23-1 conf: 53*

Results for COC(=O)c1cc(=O)n(Cc2cccs2)c(=Nc2ccc(F)cc2)s1 ?
tim10-1 inh: 29; tim23-1 inh: 21; PfHsp90 set2: 12; NALP1 yeast inh: 14; TIM10 inh: 9; NLRP3 yeast inh: 8
